S1P4 agonist: activates the human S1P4 receptor; O95977; S1P4-expressing cell line, agonist reporter assay; activation, % at 4.98 µM; 220,000 compounds, 0.35% hits; in the data active = activation above about 11%;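 note: 0% = DMSO vehicle and 100% = reference agonist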
Target sequence (O95977 whole entry, looked up): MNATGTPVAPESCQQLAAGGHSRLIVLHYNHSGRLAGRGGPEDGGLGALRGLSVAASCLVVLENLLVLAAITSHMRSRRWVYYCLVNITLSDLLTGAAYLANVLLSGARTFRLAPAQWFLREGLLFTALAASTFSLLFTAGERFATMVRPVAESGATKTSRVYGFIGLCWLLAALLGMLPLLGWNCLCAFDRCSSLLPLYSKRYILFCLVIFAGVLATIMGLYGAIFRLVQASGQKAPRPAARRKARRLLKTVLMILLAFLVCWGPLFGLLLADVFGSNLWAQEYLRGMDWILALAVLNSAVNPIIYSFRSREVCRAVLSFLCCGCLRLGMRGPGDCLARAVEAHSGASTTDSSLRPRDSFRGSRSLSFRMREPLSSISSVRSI
Pf gamet viab: inhibitors of late stage P. falciparum gametocyte viability; P. falciparum stage V gametocytes, ATP luminescence, 24 h; 150,000 compounds, 0.065% hits; inhibition, % at 10.9 µM;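 active = inhibition above the mean plus 3 SD of compounds within the control limits, set per campaign, cut at about 38% in these data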;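 note: 0% = DMSO wells and 100% = medium only without gametocytes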
PGE2 EP2 inh: blocks the human prostaglandin E2 receptor EP2; P43116; C6 glioma cells expressing human EP2, cAMP TR-FRET; cells stimulated with saturating PGE2; inhibition, % at 25 µM; 260,000 compounds, 0.52% hits; AID 1422;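 active = percent inhibition above 40 after rounding to a whole number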;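 note: rat C6 glioma host cells with rolipram phosphodiesterase inhibitor present; the protocol text gives 20 µM as final concentration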
EP2 modulator: modulators of human EP2 prostaglandin E2 receptor; P43116; EP2-expressing cells, cAMP HTRF FRET, PGE2 co-stimulation; induction, % at 25 µM; 260,000 compounds, 0.83% hits; AID 940;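 active = compounds whose cAMP rise, as percent of the full-agonist control response, exceeds 60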;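 note: rat C6 glioma line stably carrying human EP2 under a CMV promoter; the protocol text gives 20 µM as final concentration; 100% = response of wells given 1 µM PGE2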
S1P4 antagonist: blocks the human S1P4 receptor | O95977 | S1P4-expressing cells, antagonist mode, reporter read-out | inhibition, % at 4.98 µM | 220,000 compounds, 0.26% hits | AID 1510; in the data active = inhibition above about 29%;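 note: 0% = wells stimulated with agonist and 100% = vehicle wells without agonist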
S1P3 antagonist: S1P3 (human) receptor antagonism; Q99500; CHO S1P3 NFAT-BLA reporter, FRET fluorescence, antagonist mode; inhibition, % at 4.98 µM; 170,000 compounds, 0.27% hits; AID 485;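 active = inhibition above the plate cutoff, the mean inhibition of test wells on that plate plus 3 SD, cut at about 28% in these data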;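 note: cells challenged with S1P at its EC80 of 0.8 µM; blue over green emission ratio from cleaved BLA substrate after 4 h stimulation; 0% = S1P-stimulated wells and 100% = unstimulated DMSO-only wells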
Numbers without * were called inactive; · = no result given; ! = not confirmed by another sample. This is a sample that favours compounds with a hit; in the whole collection about 1.9% have one here.

SMILES	S1P4 agonist	Pf gamet viab	PGE2 EP2 inh	EP2 modulator	S1P4 antagonist	S1P3 antagonist
CCOC(=O)CSc1nc2ccc(C)cc2cc1CC	·	·	12	62*	·	·
Cc1cc(NS(=O)(=O)c2ccc(NC(=S)NC(=O)c3ccc(F)cc3)cc2)no1	0	4	46*!	-142	-9	15
Cc1ccc2nc(SC(C)C(=O)NCc3ccccc3)c(C)cc2c1 (stereo not drawn)	·	·	10	35	·	·
N#CCSc1nc(-c2ccccc2)cc(C(F)(F)F)c1C#N	·	·	25	-8	·	·
Cc1ccc(C2=C(Cl)C(=O)C(c3ccc(C)cc3)=C(Cl)C2=O)cc1	·	·	46*	22	·	·
COc1cccc(Nc2nc(NCC3CCCO3)c3ccccc3n2)c1 (stereo not drawn)	-3	27	53*	-54	17	·
Cc1ccccc1CSc1ncnc2ccccc12	0	·	13	62*	1	-15
Cc1nnc(SCC(=O)n2c3c(c4ccccc42)CCCC3)s1	2	15	10	64*	-5	11
N#Cc1c(N)n(-c2ccc(O)cc2)c2nc3ccccc3nc12	0	38*	2	-36	-14	-3
CCOc1ccccc1NC(=O)CSc1nc(-c2ccccc2)nc2ccccc12	·	·	6	61*	·	·
N=C(N)c1ccc(-c2ccc(-c3ccc(C(=N)N)cc3)o2)cc1	·	·	52*	-11	·	·
O=C(NC12CC3CC(CC(C3)C1)C2)N1CCC(n2nnc3cc(C(F)(F)F)ccc32)CC1	·	·	12	41	·	·
C=C(C)C1Cc2c(C)nn(-c3ccccc3)c2C1 (stereo not drawn)	0	·	11	61*	-34	20
COc1cccc(CCNC(=O)Cn2nc(C)n3c(cc4sccc43)c2=O)c1	·	·	·	-28	·	·
Cc1cccc(C)c1N(CC(=O)N1CCN(C)CC1)S(C)(=O)=O	-5	·	14	64*	-12	-18
Cn1ncc(Br)c1C(=O)Nc1ccc(F)cc1F	-2	·	10	-9	4	·
CC(CS(=O)(=O)c1ccc2ccccc2c1)N1CCCCCC1 (stereo not drawn)	·	·	9	-14	·	·
CCC(=O)NC1=C(Cl)C(=O)C(NC(=O)CC)=C(Cl)C1=O	3	·	117*	-49	-6	-6
COc1ccc(NC(=O)CSc2nc(N)c(C(=O)Nc3ccc(N(C)C)cc3)s2)cc1	2	·	6	-20	-11	·
Cc1sc2nc(C3CC3)nc(SCC(=O)Nc3ccc(N(C)C)cc3)c2c1C	·	·	16	65*	·	·
O=C(CSc1nnc2c3c4c(sc3nc(C3CC3)n12)CCCC4)N1CCOCC1	·	·	13	25	·	·
Cc1cccc2c1NC(=O)C2(c1ccc(O)cc1)c1ccc(O)cc1	-5	·	12	12	98*	·
C=C(C)CN1CCN(Cc2cn[nH]c2-c2cccc(OC)c2)CC1	·	·	5	23	·	·
O=c1[nH]c(=S)[nH]c(-c2ccccc2)c1Cc1c(O)ccc2ccccc12	·	·	46*	4	·	·
O=C1c2ccccc2C(=O)N1c1ccc(Cc2ccc(N3C(=O)c4ccccc4C3=O)cc2)cc1	·	·	49*	15	·	·
SMILES	S1P4 agonist	Pf gamet viab	PGE2 EP2 inh	EP2 modulator	S1P4 antagonist	S1P3 antagonist
CCOC(=O)c1ccc(N=c2sc(C(=O)OC)cc(=O)n2Cc2ccco2)cc1	-1	·	10	-8	14	-34
COc1ccc(C(=O)N(CC(=O)NC2CCCC2)Cc2ccco2)cc1OC	·	·	11	-7	·	·
Cc1nn(C)cc1CN1CCc2nc(N3CCCC(C)C3)[nH]c(=O)c2C1 (stereo not drawn)	·	·	8	-4	·	·
CO[C@@H]1/C=C\O[C@]2(C)Oc3c(C)c(O)c4c(O)c(c(CN(C)C)c(O)c4c3C2=O)NC(=O)C(C)=C/C=C\[C@@H](C)[C@@H](O)[C@H](C)[C@@H](O)[C@H](C)[C@H](OC(C)=O)[C@@H]1C	·	·	52*	12	·	·
CCOC(=O)C(C)Oc1cccc2c(=O)n(CC(=O)NCCc3ccccc3)ccc12 (stereo not drawn)	1	-4	9	-17	-16	19
CCC(c1nnnn1C(C)(C)C)N(Cc1cccs1)Cc1cc2cc3c(cc2[nH]c1=O)OCCO3 (stereo not drawn)	·	·	7	28	·	·
CCOC(=O)C(Cc1cc(C(C)=O)ccc1OCC)C(=O)OCC	2	-13	13	15	-40	-14
CCOc1cc(C)c(C(C)C)cc1S(=O)(=O)NCc1ccccn1	-1	-1	0	35	-2	118*
N#C/C(=C\c1ccc(N2CCOCC2)o1)c1nc2ccccc2[nH]1	0	-6	42*	-34	-14	·
N#CCSc1ncnc2sc3c(c12)CCC3	2	·	10	28	-15	-4
Nc1ccc(-c2nn3cnnc3s2)cc1	·	·	9	-29	·	·
CCOC(=O)N1CCN(C(=O)CN(c2cccc(Cl)c2)S(C)(=O)=O)CC1	·	·	8	3	·	·
CCOC(=O)Cn1nnnc1CN(Cc1cc2ccc(OC)cc2[nH]c1=O)C1CCCCC1	·	·	22	9	·	·
CCn1c(=O)c(C(=O)Nc2ccc(Cl)cc2Cl)c(O)c2ccccc21	·	·	10	15	·	·
COCCN(CCOC)c1ncnc2c1cnn2-c1ccccc1	·	·	14	78*	·	16
Cc1ccc(C2=NN(CC(=O)NC3CCC3)C(=O)c3cc4ccccc4n3C2)cc1	·	·	3	-7	·	·
CCOc1ccc(C(=O)Oc2ccc(NC(C)=O)cc2)cc1	1	·	7	-10	-15	-11
Cc1cc(C)cc(NC(=O)Nc2ccc3c(c2)N(C)C(=O)CS3)c1	-1	·	43*	-70	-23	·
O=c1oc2ccccc2c(O)c1/C=N/c1nc(-c2ccc(O)c(O)c2)cs1	·	·	41*	36	·	·
O=S(=O)(c1ccc(-c2nnc(SCc3nnc(-c4ccccc4)o3)o2)cc1)N1CCCC1	0	-5	2	25	2	12
CCOc1ccc(C2=CS/C(=C(\C#N)c3nnc4n3CCCCC4)N2CC)cc1	15*	·	1	-21	-5	·
CC[C@@H](Cn1nnc2ccccc2c1=O)NC(=O)c1ccco1	·	·	7	-22	·	·
Cc1cccc(C)c1-n1c(SCC(=O)N2CC(=O)Nc3ccccc32)nc2ccccc2c1=O	2	-9	6	-3	-10	-5
COc1ccccc1C(=O)Nc1nnc(-c2ccco2)s1	-1	5	44*	-6	-9	·
Cc1sc2nc(C3CC3)n3c(=O)n(CC(=O)NC(C)C)nc3c2c1C	·	·	·	7	·	·

Screens deposited in PubChem BioAssay by several laboratories.
